These results are taken from PubChem BioAssay (Tox21).

“And” between values parts separate entries of the source, which are not always exact repeats. Equal values may be shown once. Inconclusive results are not listed. Entries that show only a call come without a potency. Where a structure was tested more than once in an assay, its records may differ in their call. The source made the active and inactive calls. Calls come from the whole dose curve; as a rule, active = well fitted curve in the direction sought with a large enough effect in the repeat runs; inconclusive = weak or mixed curves; inactive = no such curve, though single readings can be large; an effect the other way counts as inactive or inconclusive.
Potency is the fitted concentration of half-maximal effect.

A short description of one assay: qHTS RealTime-Glo MT Cell Viability Assay in HEK293 cells - 40 hour (AID 1224874). Note: nearly all actives have a fitted effect of over 50% in size. To be noted: RealTime-Glo luminescence; max response: stronger effect = lower value. An outline of the steps: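 Luminescence, which tracks viable cell number through reduction of the prosubstrate to a NanoLuc substrate, was read over continuous 37 C culture. Cells (600/well) were premixed with reagent and rested 5 h before 23 nL of compound in DMSO was pinned.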
(In general: In qHTS, concentration-response curves come from the screen itself.)
Regarding `Cc1ccc(C(=O)c2cc(O)c(O)c([N+](=O)[O-])c2)cc1`, the Potency was 49 µM (active).
For the compound `CN1C(C(=O)Nc2ccccn2)=C(O)c2ccccc2S1(=O)=O`, the max response was 10.9% (inactive) and -0.648% (inactive).
As to `Cc1c(OCC(F)(F)F)ccnc1CS(=O)c1nc2ccccc2[nH]1` (centres undefined), the Potency was 21.9 µM (active) and 10.7 µM (active).
The same measure, in the same setting: the same measure for `Nc1ccc(Nc2ccccc2)cc1`: 48.5 µM (active); for `COc1cc([C@@H]2c3cc4c(cc3[C@H](O)[C@H]3COC(=O)[C@H]23)OCO4)cc(OC)c1OC`: 0.0489 µM (active).
As to `CC(C)OC=O`, the max response was 5.62% (inactive) and -7.32% (inactive).
For `OC(CCl)CCl`, the max response was 2.58% (inactive) and 9.25% (inactive).
On the same count and under the same terms, to `CC(C)OB(OC(C)C)OC(C)C` belongs -5.59% (inactive) and -12.5% (inactive).
On the same count and under the same terms, the same measure for `C[Si](C)(C)O[Si](C)(C)C`: -0.246% (inactive) and 0.761% (inactive); for `c1cc(-c2ccncc2)ccn1`: -8.48% (inactive) and 4.82% (inactive).
With `NNc1ccc(C(=O)O)cc1`, the max response was 12.1% (inactive).
Still for that read-out and setting: to `O=C(OCc1ccccc1)c1ccccc1O` belongs -14.6% (inactive) and -4.96% (inactive); to `NC=O`, -1.02% (inactive) and -20.4% (inactive).
Still for that read-out and setting: to `Cc1cc2nc3c(=O)[nH]c(=O)nc-3n(C[C@H](O)[C@H](O)[C@H](O)CO)c2cc1C` belongs -7.07% (inactive) and -0.427% (inactive) and -0.0783% (inactive).
The same measure, in the same setting: the same measure for `Nc1ncnc2nc[nH]c12`: 0.881% (inactive) and 2.65% (inactive).
As to `CC(CCC(=O)O)(c1ccc(O)cc1)c1ccc(O)cc1`, the max response was -1.02% (inactive) and 0.133% (inactive).
`C=C(C)C1CC=C(C)CC1` (centres undefined): the max response was 1.72% (inactive) and 5.41% (inactive).
With `Cc1[nH]c(=O)c(C#N)cc1-c1ccncc1`, the max response is 0.254% (inactive) and -5.73% (inactive).
Same read-out and setting: to `O=C(c1ccccc1)c1ccc(O)cc1O` belongs -11.1% (inactive) and -19.8% (inactive).
Still for that read-out and setting: the same measure for `CCCCCCCCCC(=O)OC`: 7.54% (inactive) and -2.85% (inactive); for `Cc1cccc(C(=O)O)c1`: 0.572% (inactive) and -3.52% (inactive).
Take `c1ccc(Nc2ccccc2)cc1`: the Potency was 19.5 µM (active) and the max response is 12.7% (inactive).
Regarding `CCCC(=O)O`, the max response was 23.6% (inactive) and 12.6% (inactive).
On the same count and under the same terms, the same measure for `O=[N+]([O-])c1ccc2c(c1)Cc1ccccc1-2`: 0.388% (inactive) and -3.63% (inactive); for `OCCO`: -5.99% (inactive) and -0.466% (inactive).

A short description of another assay: A CellTox Green Cytotoxicity Assay to monitor cytotoxicity in HEK293 cells - 24 hour (AID 1224875). Note: nearly all actives have a fitted effect of over 45% in size. Particulars: CellTox Green fluorescence; series mostly up to 76.8 µM. An outline of the steps: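 Fluorescence from a DNA-binding dye excluded by viable cells was measured repeatedly in the same HEK293 wells (600 cells/well) during continuous compound exposure at 37 C. Each assay gives one read point: 0, 8, 16, 24, 32 or 40 h.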
On to `CC1=CCC(C(C)(C)O)CC1` (centres undefined), for which the Potency entry is “inactive”.
On to `Nc1ncn([C@@H]2O[C@H](CO)[C@@H](O)[C@H]2O)c(=O)n1`, for which the Potency entry is “inactive”.
Regarding `CCOC(=O)C(C#N)=C(c1ccccc1)c1ccccc1`, the Potency result is “inactive”.
The same measure, in the same setting: the same measure for `CCC(C)(O)CCCC(C)C` (centres undefined): “inactive”; for `CCCCNS(=O)(=O)c1ccccc1`: “inactive”.
On the same count and under the same terms, the same measure for `CC(C)CC(C)(O)C#CC(C)(O)CC(C)C` (centres undefined): “inactive”; for `c1ccc2c(c1)c1cccc3ccc4cccc2c4c31`: “inactive”.
Consider `O=C(/C=C/c1ccccc1)OCc1ccccc1`, for which the Potency result is “inactive”.
For `CC(C)(C)NC(=O)[C@H]1CC[C@H]2[C@@H]3CC[C@H]4NC(=O)C=C[C@]4(C)[C@H]3CC[C@]12C`, the Potency entry is “inactive”.
Still for that read-out and setting: the same measure for `CCCc1c(OCCCCc2nn[nH]n2)ccc(C(C)=O)c1O`: “inactive”.
Still for that read-out and setting: to `CCCCCCCCCCCO` belongs “inactive”; to `COc1ccc(OC)c(C(O)CNC(=O)CN)c1` (centres undefined), “inactive”.
Still for that read-out and setting: the same measure for `COC(=O)Nc1nc2ccc(S(=O)c3ccccc3)cc2[nH]1` (centres undefined): “inactive”; for `Cc1ncc[nH]1`: “inactive”; for `Cc1ccc(C(=O)c2cc(O)c(O)c([N+](=O)[O-])c2)cc1`: “inactive”.
For the compound `CN1C(C(=O)Nc2ccccn2)=C(O)c2ccccc2S1(=O)=O`, the Potency entry was “inactive”.
The same measure, in the same setting: to `Cc1c(OCC(F)(F)F)ccnc1CS(=O)c1nc2ccccc2[nH]1` (centres undefined) belongs “inactive”; to `Nc1ccc(Nc2ccccc2)cc1`, “inactive”; to `COc1cc([C@@H]2c3cc4c(cc3[C@H](O)[C@H]3COC(=O)[C@H]23)OCO4)cc(OC)c1OC`, “inactive”.
Still for that read-out and setting: to `CC(C)OC=O` belongs “inactive”; to `OC(CCl)CCl`, “inactive”; to `CC(C)OB(OC(C)C)OC(C)C`, “inactive”.
For `C[Si](C)(C)O[Si](C)(C)C`, the Potency entry is “inactive”.
Take `c1cc(-c2ccncc2)ccn1`: the Potency entry is “inactive”.
Still for that read-out and setting: the same measure for `NNc1ccc(C(=O)O)cc1`: “inactive”; for `O=C(OCc1ccccc1)c1ccccc1O`: “inactive”; for `NC=O`: “inactive”.
On the same count and under the same terms, to `Cc1cc2nc3c(=O)[nH]c(=O)nc-3n(C[C@H](O)[C@H](O)[C@H](O)CO)c2cc1C` belongs 48.5 µM (active) and 40.5 µM (active) and 11.7 µM (active); to `Nc1ncnc2nc[nH]c12`, “inactive”.
On the same count and under the same terms, to `CC(CCC(=O)O)(c1ccc(O)cc1)c1ccc(O)cc1` belongs “inactive”; to `C=C(C)C1CC=C(C)CC1` (centres undefined), “inactive”; to `Cc1[nH]c(=O)c(C#N)cc1-c1ccncc1`, “inactive”.
Consider `O=C(c1ccccc1)c1ccc(O)cc1O`, for which the Potency result is “inactive”.
Same read-out and setting: the same measure for `CCCCCCCCCC(=O)OC`: “inactive”; for `Cc1cccc(C(=O)O)c1`: “inactive”; for `CCCC(=O)O`: “inactive”.
In the case of `O=[N+]([O-])c1ccc2c(c1)Cc1ccccc1-2`, the Potency entry was “inactive”.
Take `OCCO`: the Potency entry was “inactive”.
